V-ATPase pH: regulators of yeast V-ATPase proton pumping, primary screen, pHLuorin cytosolic pH fluorescence | S. cerevisiae | response, % at 10 µM | actives 0.37% (n = 350,000); in the data active = response mostly above about 7.3%, no sharp cut-off; inactive = mostly below about 5.4%; also: actives read high
CR mimetic SO: reduction of superoxide in aged yeast, primary screen, HTS; actives 0.18% (n = 330,000); S. cerevisiae aged cells, superoxide DHE fluorescence; hits give low values; superoxide response (% of plate mean), % at 10 µM; AID 2690, 2010;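 active = superoxide response under a set limit, about three screen SD below normal, cut at about 65% in these data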;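 also: yeast aged for seven days with compound at 30 °C before DHE staining; 100% = average MFI of all compound-treated wells on the plate with controls excluded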
JMJD2C inh: inhibitors of GASC-1 histone demethylase, primary screen, biochemical, fluorescence, DELFIA europium | Lysine-specific demethylase 4C (Homo sapiens), Q9H3R0 | GST-JMJD2C(1-420) H3K9me3 demethylation | inhibition, % at 2.35 µM | actives 0.069% (n = 330,000);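 active = more than half of a compound's replicate wells show inhibition beyond 50%, single wells judged on their own value; inconclusive = some, but no more than half, of replicates pass 50% inhibition; inactive = no replicate passes 50% inhibition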;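 also: signal counts dimethyl H3K9 product captured on neutravidin plate; 0% = median of DMSO wells and 100% = 0.3 times that DMSO median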
Target sequence (Q9H3R0 1-420 limits assumed): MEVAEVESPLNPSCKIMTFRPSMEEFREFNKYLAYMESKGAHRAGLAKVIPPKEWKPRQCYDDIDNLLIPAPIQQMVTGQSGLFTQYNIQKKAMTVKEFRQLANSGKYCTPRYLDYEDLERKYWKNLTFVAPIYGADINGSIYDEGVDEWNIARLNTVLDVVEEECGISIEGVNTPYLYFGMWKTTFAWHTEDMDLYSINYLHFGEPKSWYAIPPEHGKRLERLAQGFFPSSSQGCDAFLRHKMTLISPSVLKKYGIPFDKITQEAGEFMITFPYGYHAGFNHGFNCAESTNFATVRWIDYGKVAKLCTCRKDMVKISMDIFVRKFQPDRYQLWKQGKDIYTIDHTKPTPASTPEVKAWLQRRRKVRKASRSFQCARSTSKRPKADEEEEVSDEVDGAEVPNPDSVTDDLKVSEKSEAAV
PKA-R1A activ: activators of PKA-R1A holoenzyme, primary screen, biochemical, fluorescence polarization, Cy5-IP20, bovine R1A, mouse PKAc; activation, % at 11.4 µM; AID 504707, 2011; cAMP-dependent protein kinase type I-alpha regulatory subunit (Bos taurus) + …; PKA-R1A dissociation; scaled: DMSO 0%, 113 µM cGMP 100%; actives 0.083% (n = 340,000);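 active = percent activation above the mean of all tested compounds plus 3 SD, cut at about 19% in these data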;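 also: higher means more PKAc released from R1A so a rise in polarization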
PolyA inh: polyadenylation inhibitors in yeast reporter cells, primary screen, luminescence, S. cerevisiae. actives 0.02% (n = 300,000). AID 1875, 2009. S. cerevisiae SKY197-pL101 polyadenylation reporter, beta-gal luminescence; efflux-impaired pdr1/pdr3 knockout yeast; score 100 = 6 SD above DMSO. activity score, % at 12 µM;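 active = lowest replicate activity score at least 50, where 100 means six control SD above control mean; inconclusive = lowest score under 50 but half or more replicates reach 50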;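 also: yeast exposed to compound for 9 h at 30 °C; higher score means more reporter readthrough which indicates perturbed polyadenylation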
PKA-R2B act: activators of PKA-R2B holoenzyme, primary screen, biochemical, fluorescence polarization, Cy5-IP20, human; actives 0.079% (n = 340,000); cAMP-dependent protein kinase catalytic subunit beta (Homo sapiens) + cAMP-dependent …; PKA-R2B holoenzyme dissociation; R2B truncated from residue 108, S112A mutant; 0% DMSO only, 100% 113 µM cGMP; activation, % at 11.4 µM;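 active = activation above a cutoff set at the mean over all compounds plus 3 SD, cut at about 18% in these data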;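 also: higher means more holoenzyme dissociation and a rise in polarization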
V-ATPase pH SP: yeast V-ATPase proton pumping modulators, confirmation, S. cerevisiae, pH-sensitive GFP, second cherry-pick; S. cerevisiae pHLuorin cytosolic pH, V-ATPase proton transport; AID 602197, 2012; response, % at 10 µM; actives 2% (n = 980); shares compounds with V-ATPase pH; in the data active = response above about 24%;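 also: plate controls were vehicle wells for no effect and positive control wells for full effect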
The depositor's hits bear a star; ? = inconclusive; nt = no result shown. A selection: hits, their analogues and other compounds. The true share with any hit is near 0.78%.

SMILES	V-ATPase pH	CR mimetic SO	JMJD2C inh	PKA-R1A activ	PolyA inh	PKA-R2B act	V-ATPase pH SP
Cc1nnc(SC(C)C(=O)N(C)C2CCCCC2)n1N (stereo not given)	7.1*	112.5	7.1	-4.8	nt	-0.4	0.0
CSCCC(NC(=O)c1ccccc1)C(=O)N1CC=C(c2ccccc2)CC1 (stereo not given)	9.3*	93.5	-8.7	1.4	-13.9	-1.7	-0.2
Cc1cnnc2c1-c1no[n+]([O-])c1CC2	14.0*	115.0	8.5	-0.5	-16.9	0.6	0.2
Cc1noc(C)c1C(=O)OCC(=O)Nc1ncc(Cl)c(C)c1Cl	10.9*	104.7	-0.8	5.4	nt	-15.0	0.8
COc1ccc2c(c1OC)C(=O)OC2N1C(=O)CC[C@H]1C(=O)Nc1ccc(F)cc1F (stereo not given in full)	-1.4	92.8	2.5	1.8	32.4	-7.3	nt
CC(OC(=O)c1cc(=O)[nH]c2ccccc12)C(=O)NC1CCCC1 (stereo not given)	-0.8	93.6	9.4	-2.9	nt	2.2	nt
CCCCSc1nsc(NC(C)=O)n1	2.5	99.7	2.6	5.8	3.6	11.4	nt
O=C1[C@H]2[C@@H](c3ccc(Cl)cc3)N3C(=O)N(c4cccc(Cl)c4)C(=O)[C@@]3(Cc3ccccc3)[C@H]2C(=O)N1C1CCCCC1	6.6	105.3	-6.0	-6.7	1.0	-16.2	nt
O=C(Oc1ccc2ccc(=O)oc2c1)c1cccs1	25.3*	99.2	-7.6	-3.3	10.8	5.7	0.6
Cc1nn(Cc2c(F)c(F)c(F)c(F)c2F)c(C)c1NC(=O)c1ccc(COc2ccccc2Cl)cc1	16.2*	nt	-8.4	-3.4	31.2	1.9	-0.2
CC(O)(CS(=O)(=O)Cc1ccccc1)c1ccccc1Cl (stereo not given)	6.9*	81.5	-13.7	0.8	-8.8	2.4	-4.5
CCOC(=O)Cn1c(-c2ccc(Cl)nc2)nc2ccccc21	0.3	97.0	19.0	3.6	-5.9	-5.5	1.1
O=C(CN1C(=O)C2CC=C(Cl)CC2C1=O)Nc1ccc(C(=O)O)cc1 (stereo not given)	2.0	109.4	-9.0	2.4	21.3	4.5	nt
CC(c1ccccc1F)n1cc(C(=O)NCCCn2ccnc2)nn1 (stereo not given)	0.5	99.5	-5.1	-15.6	9.8	-13.2	nt
CCOC(=O)Cn1c(S(=O)(=O)Cc2ccccc2)nc2ccccc21	-5.1	97.2	-1.4	-9.7	-2.8	-1.0	-2.0
CCOC(=O)Cn1c(=O)cnc2ccccc21	2.6	87.0	32.1	-6.6	3.2	5.2	-3.9
CC1(C)CC(=O)C(C(C2=C(O)CC(C)(C)CC2=O)c2cccs2)C(=O)C1 (stereo not given)	10.7*	114.4	-3.1	0.4	-7.7	0.3	35.5*
O=C(CCCC(=O)c1ccc(F)cc1)c1ccc(F)cc1	7.6	84.0	-4.2	7.4	-5.8	-10.3	1.1
O=C(NCC1CC1)C1(C(F)(F)F)CC(CCc2ccccc2)CCCO1 (stereo not given)	10.0*	102.6	-2.0	1.8	8.9	-1.6	-0.4
CCCCCn1nc(C(=O)N(CC(C)C)c2c(N)n(CCCC)c(=O)[nH]c2=O)c2ccccc2c1=O	21.7*	89.1	6.2	11.5	7.1	-3.8	0.5
CC(=O)NCCNS(=O)(=O)c1ccc(C)c([N+](=O)[O-])c1	10.2*	87.1	-5.1	-3.3	12.1	10.7	1.3
CCOc1ccc(NC(=S)NCc2nc3ccccc3[nH]2)cc1	10.5*	104.9	-20.2	-4.9	-11.5	-2.2	-1.2
COc1ccc(CNC(C)CCc2ccccc2)cc1 (stereo not given)	-1.1	102.1	-4.5	-8.1	-18.2	-4.2	nt
CC1=CC(=O)C(C(C)C)=C/C1=N/OC(=O)c1cccc([N+](=O)[O-])c1	-1.6	105.5	3.5	0.6	-8.9	-5.1	nt
O=C(Nc1ccc2ccccc2c1)c1cccc([N+](=O)[O-])c1	-0.6	94.1	-18.1	-2.9	-9.3	-5.4	nt
SMILES	V-ATPase pH	CR mimetic SO	JMJD2C inh	PKA-R1A activ	PolyA inh	PKA-R2B act	V-ATPase pH SP
COc1ccc(C2=NS(=O)(=O)N(C)C(C(=O)N3CCOCC3)=C2)cc1OC	-0.2	90.9	-1.7	-10.2	22.8	-1.6	nt
C#CCOCCOCCOCCNc1nc(N2CCN(C(=O)[C@H](CCC(=O)O)n3cc(CN)nn3)CC2)nc(N2CCN(C(=O)[C@H](CCCCN)n3cc([C@@H](N)CC(N)=O)nn3)CC2)n1	7.9*	98.0	5.6	-15.8	nt	2.8	-2.2
COCCC(=O)N1CCC(n2nccc2NC(=O)c2ccccc2C)CC1	-0.8	95.1	-1.6	16.6	13.5	4.7	nt
CN(C)c1ccc(NC(=O)CSc2nc3ccccc3c(=O)n2CC2CCCO2)cc1 (stereo not given)	-1.1	100.0	1.2	2.7	11.5	-5.3	nt
CC(C)(Oc1ccc(Cl)cc1)C(=O)NNC(=O)c1ccc(Br)o1	3.0	112.7	8.8	1.9	nt	2.2	nt
CC(=O)Nc1ccc(NC(=O)CC2Nc3cccc4cccc(c34)NC2=O)cc1 (stereo not given)	1.1	95.5	6.6	-2.9	14.2	-1.2	nt
COc1ccc(-c2cc(C(F)(F)F)nc(S(=O)(=O)CCCC(=O)Nc3cccnc3Cl)n2)cc1OC	1.9	nt	nt	0.8	nt	-0.8	nt
CCOC(=O)c1ccc(NC(=O)c2ccccc2[N+](=O)[O-])cc1	1.5	107.0	-2.4	0.9	-6.2	-2.7	nt
CCOC(=O)C1CCN(C(=S)NC2CC3C=CC2C3)CC1 (stereo not given)	5.4	96.2	2.6	nt	2.1	nt	nt
Cc1ccc(/C=C/C(=O)c2ccc(N3CCOCC3)cc2)s1	10.1*	115.7	1.8	-7.7	-12.4	-0.4	-1.0
C/C(Cn1nc([N+](=O)[O-])cc1C)=N\NC(=O)COc1ccccc1[N+](=O)[O-]	2.1	104.4	8.2	-3.3	7.2	-2.0	nt
CC(=O)Nc1ccc(NC(=O)CNC(=O)COc2ccccc2)cc1	-5.5	100.9	-5.7	7.0	-9.1	-3.5	nt
COc1ccccc1N1CCN(C(=O)C2CCN(S(=O)(=O)c3ccc4c(c3)CC(C)N4C(=O)C3CC3)CC2)CC1 (stereo not given)	13.6*	110.3	-4.3	-3.9	-11.6	9.2	1.1
FC(F)Oc1ccc(NC(=S)NCc2nc3ccccc3[nH]2)cc1	2.0	93.7	-8.2	0.2	-11.1	-3.2	nt
Cc1ccc(NC(=O)CCC(=O)NNC(=O)c2ccccc2Cl)c(C)c1	12.7*	97.7	16.0	8.9	12.9	1.8	-2.2
Cc1ccc(-c2csc3nc(CSc4nnc(-c5ccc(Cl)cc5)n4C)[nH]c(=O)c23)cc1	-4.9	97.5	-29.3	10.8	-1.7	-4.2	nt
Cc1cccc(-n2c(CCn3nc(C)c([N+](=O)[O-])c3C)n[nH]c2=S)c1	-5.5	104.2	18.2	-6.1	6.9	0.3	nt

Bioassay records (PubChem)
